A selection: hits, their analogues and other compounds. The true share with any hit is near 12%.
G9a block: inhibitors of human histone lysine methyltransferase G9a | Q96KQ7 | G9a H3K9 monomethylation, AlphaScreen, 2 h | 350,000 compounds, 8.8% hits | Potency, µM (top dose mostly 102 µM), most hits filed as inhibitors; further: nearly all actives have a fitted effect of over 75% in size
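Chemiluminescent proximity detection of H3K9 monomethylation, read after 10 min bead incubation in the dark. Reaction: 20 nM G9a, 500 nM biotin-H3K9 peptide, 20 uM SAM cofactor, 2 h, room temperature, following 15 min enzyme-compound preincubation.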
BAZ2B inh: BAZ2B (human) inhibition. Q9UIF8. AlphaScreen BAZ2B-H3K14Ac peptide displacement. Potency, µM (highest dose often 114 µM), hits mostly inhibitors. 360,000 compounds, 4.4% hits; further: nearly all actives have a fitted effect of over 60% in size
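Inhibition is scored as reduced AlphaScreen emission. The BAZ2B/b-H3(5-23)K14Ac complex (50 nM each) in PBS pH 7.4, 0.01% Tween-20 meets compound (up to 110 uM) for 30 min at RT before bead addition.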
Sfp inh: Sfp phosphopantetheinyl transferase inhibition. Q9F4F7. Biochemical Sfp PPTase activity, qHTS. Potency, µM, most hits filed as inhibitors. 310,000 compounds, 3.5% hits;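 further: the enzyme is Sfp with the accession as filed and its product quenches rhodamine fluorescence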
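Fluorescence-quenching assay with 15 nM Sfp, 5 uM rhodamine-CoA and 12.5 uM BHQ-2-labelled ybbR peptide in pH 7.6 Hepes/MgCl2 buffer. Enzyme was pre-incubated with compound for 15 min at room temperature. Rate was taken from the 30-min fluorescence change (525/598 nm).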
JMJD2A Tudor inh: inhibitors of human JMJD2A Tudor domain | AlphaScreen JMJD2A-Tudor / H3K4me3 peptide binding | Potency, µM (series often up to 114 µM), most hits filed as inhibitors | 390,000 compounds, 4.4% hits | AID 504339; further: nearly all actives have a fitted effect of over 50% in size
PLK1 PBD inh: blocks phosphopeptide binding to human PLK1 polo-box domain; P53350; Plk1 PBD binding of FITC phosphopeptide, fluorescence polarization; Potency, µM, usual class: inhibitors; 360,000 compounds, 2.8% hits; AID 720504; further: series mostly up to about 57 µM; nearly all actives have a fitted effect of over 65% in size
Target sequence (P53350 whole entry, looked up, the tested form may be a part): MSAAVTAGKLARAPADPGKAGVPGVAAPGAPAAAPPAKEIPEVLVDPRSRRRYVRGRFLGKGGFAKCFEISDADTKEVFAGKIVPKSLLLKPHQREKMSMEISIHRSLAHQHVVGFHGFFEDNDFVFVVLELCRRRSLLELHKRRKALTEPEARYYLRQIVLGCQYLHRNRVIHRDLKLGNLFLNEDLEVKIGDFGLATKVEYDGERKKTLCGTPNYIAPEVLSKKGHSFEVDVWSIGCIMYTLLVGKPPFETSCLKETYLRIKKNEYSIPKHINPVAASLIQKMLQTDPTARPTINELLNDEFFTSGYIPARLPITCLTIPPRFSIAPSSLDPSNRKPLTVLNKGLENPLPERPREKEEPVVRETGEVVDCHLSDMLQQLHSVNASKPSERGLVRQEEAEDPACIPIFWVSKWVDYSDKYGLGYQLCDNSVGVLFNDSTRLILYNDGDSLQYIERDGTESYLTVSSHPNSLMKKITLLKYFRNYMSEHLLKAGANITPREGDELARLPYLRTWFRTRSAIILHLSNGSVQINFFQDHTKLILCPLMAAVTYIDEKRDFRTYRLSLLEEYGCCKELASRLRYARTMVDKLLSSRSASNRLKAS
HP1b chromo inh: HP1-beta chromodomain-methylated histone interaction inhibition. P83916. AlphaScreen HP1-beta / biotin-H3K9me3 peptide binding. Potency, µM (doses to about 114 µM), hits mostly inhibitors. 390,000 compounds, 0.56% hits. AID 540317; further: nearly all actives have a fitted effect of over 70% in size
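AlphaScreen: HP1-beta (50 nM) preformed 30 min with biotin-H3(1-18)K9me3 peptide (50 nM) in PBS pH 7.4, 0.01% Tween-20. Compound added for 30 min at RT, then streptavidin donor/nickel chelate acceptor beads (10 ug/mL) for 30 min.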
Each line names hits and unclear results; the compound was inactive in the other large screens; ! = repeats disagree. The call rests on the fitted dose curve; in most records, active means well fitted curve in the direction sought with a large enough effect; inconclusive means small, poorly fitted or top-dose-only effect, or another doubt; inactive means no such curve, though single readings can be large; an effect the other way counts as inactive or inconclusive.

O=c1[nH]nc(Cc2ccc(Cl)cc2)c2ccccc12	none
CC(C)(C)OC(=O)NCc1nc(N)n[nH]1	none
COc1ccc(Cl)cc1NC(=O)CSc1nc(NS(=O)(=O)c2ccccc2)cc(=O)[nH]1	G9a block 70.8µM, JMJD2A Tudor inh inconclusive
COc1ccc(C(=O)CSc2ccc(-c3ccco3)nn2)cc1	G9a block 22µM, BAZ2B inh 50µM, Sfp inh 16µM
COCCn1nnnc1CN1CCN(c2cccc(C(F)(F)F)c2)CC1	G9a block inconclusive, BAZ2B inh 79µM, PLK1 PBD inh inconclusive
COc1cc2c(cc1OC)CN(c1ccc(F)cc1[N+](=O)[O-])CC2	G9a block 35.5µM, BAZ2B inh 39.8µM, Sfp inh 25.1µM, JMJD2A Tudor inh 50.1µM, HP1b chromo inh inconclusive
O=c1c2ccccc2n(Cc2c(F)cccc2Cl)c(=O)n1CCc1ccccc1	none (no result: Sfp inh, PLK1 PBD inh)
COc1ccc(-c2nc3cnc(Oc4cccc(Cl)c4)nc3n(CCC#N)c2=O)cc1	none (no result: BAZ2B inh, JMJD2A Tudor inh, PLK1 PBD inh, HP1b chromo inh)
COc1ccc(N2CCN(CCCNC(=O)c3ccc4nc(N5CCCCC5)sc4c3)CC2)cc1	G9a block inconclusive, BAZ2B inh 25µM, JMJD2A Tudor inh 45µM, HP1b chromo inh inconclusive (no result: Sfp inh, PLK1 PBD inh)
Cc1ccnc2c1ccc1c(C)ccnc12	G9a block inconclusive, BAZ2B inh 4.5µM, JMJD2A Tudor inh 7.1µM (no result: Sfp inh)
Oc1ccc(Nc2nc(N3CCCC3)c3ccccc3n2)cc1	G9a block 40µM, BAZ2B inh inconclusive, JMJD2A Tudor inh 56µM
Cc1ccc(C(=O)n2nnc3ccccc32)cc1[N+](=O)[O-]	G9a block inconclusive, PLK1 PBD inh inconclusive
CSc1ccc(CNc2ccccn2)cc1	G9a block 45µM
O=C(Nc1ccc(O)cc1C(=O)O)c1cccs1	G9a block inconclusive
COC(=O)C1=C(C)N(Cc2ccccc2)C(=NCCc2ccccn2)N[C@H]1c1cccc(C(F)(F)F)c1	BAZ2B inh inconclusive, JMJD2A Tudor inh inconclusive (no result: G9a block)
Cc1ccc(OCC(=O)Nc2nnc(S(=O)(=O)N3CCC(C)CC3)s2)cc1	G9a block 50µM, BAZ2B inh inconclusive, JMJD2A Tudor inh inconclusive
Cc1cccc(Cn2c(CNS(=O)(=O)c3ccc4c(c3)CCCC4)nc3cccnc32)c1	none (no result: Sfp inh, PLK1 PBD inh)
CCC1(C(=O)OC)CCc2c(cc(OC)c3ccccc23)C1=O (stereo not given)	none (no result: G9a block)
COCCCn1c(Cc2csc(Nc3cccc(Cl)c3)n2)nnc1SCC(=O)OC	G9a block 28.2µM, BAZ2B inh inconclusive, Sfp inh 25.1µM, JMJD2A Tudor inh 56.2µM
COc1ccccc1NC(=O)NC1CCCCCCC1	none
COC(=O)c1c(NC(=O)c2ccc(S(=O)(=O)N3CCCCC3)cc2)sc2c1CCN(C)C2	G9a block inconclusive (no result: Sfp inh, PLK1 PBD inh)
O=C(NCCc1ccccc1)c1noc2c1CCc1ccccc1-2	none (no result: G9a block)
c1ccc2sc(N3CCCN(Cc4nc(-c5cnccn5)no4)CC3)nc2c1	none
COC(=O)c1cn(NC(=O)c2cnccn2)c(=O)c2ccccc12	G9a block inconclusive, BAZ2B inh 7.1µM, JMJD2A Tudor inh 11µM
Nc1ccccc1C(=O)NCc1ccccc1	JMJD2A Tudor inh 35µM, PLK1 PBD inh 3.8µM
COC(=O)c1ccsc1NS(=O)(=O)c1ccccc1	none
CN(CC(=O)Nc1ccccc1Cl)C(=O)COC(=O)Cc1ccc(F)cc1	none
O=C1[C@@H]2Cc3c([nH]c4ccccc34)C(c3cccc([N+](=O)[O-])c3)N2C(=O)CN1C1CCN(Cc2ccccc2)CC1 (stereo not given in full)	BAZ2B inh 25µM (no result: JMJD2A Tudor inh, PLK1 PBD inh, HP1b chromo inh)
CC1=C(c2ccc(F)cc2)S(=O)(=O)N=C1N1CCC(C(=O)NCCc2ccco2)CC1	none (no result: Sfp inh, PLK1 PBD inh)
CCn1c(=O)c2c3c(sc2n2c(=S)[nH]nc12)CCC3	G9a block 3.2µM, JMJD2A Tudor inh 7.9µM
CCOC(=O)Cc1csc(NC(=O)CCC(=O)O)n1	none (no result: G9a block)
Cc1ccc(C2C(C(=O)O)c3ccccc3C(=O)N2C)c(C)c1 (stereo not given)	none
CCc1ccc(CN2CCSCC2)cc1	BAZ2B inh inconclusive, JMJD2A Tudor inh 2.2µM, HP1b chromo inh inconclusive (no result: G9a block)
